The values that follow come from PubChem BioAssay (EPA / NIEHS).

The term AC50 denotes the concentration giving half of the maximal activity seen.

Inconclusive results are not listed. Calls of active or inactive are those of the source. How the source made its calls: active means hit-call score of the fitted dose curve at least 0.9, where 1 is the maximum; inconclusive means response in the unintended direction; inactive means score below 0.9.

Chain of human RAR-related Orphan Receptor gamma (RORg), RORC (gene 6097) (P51449 whole entry, looked up): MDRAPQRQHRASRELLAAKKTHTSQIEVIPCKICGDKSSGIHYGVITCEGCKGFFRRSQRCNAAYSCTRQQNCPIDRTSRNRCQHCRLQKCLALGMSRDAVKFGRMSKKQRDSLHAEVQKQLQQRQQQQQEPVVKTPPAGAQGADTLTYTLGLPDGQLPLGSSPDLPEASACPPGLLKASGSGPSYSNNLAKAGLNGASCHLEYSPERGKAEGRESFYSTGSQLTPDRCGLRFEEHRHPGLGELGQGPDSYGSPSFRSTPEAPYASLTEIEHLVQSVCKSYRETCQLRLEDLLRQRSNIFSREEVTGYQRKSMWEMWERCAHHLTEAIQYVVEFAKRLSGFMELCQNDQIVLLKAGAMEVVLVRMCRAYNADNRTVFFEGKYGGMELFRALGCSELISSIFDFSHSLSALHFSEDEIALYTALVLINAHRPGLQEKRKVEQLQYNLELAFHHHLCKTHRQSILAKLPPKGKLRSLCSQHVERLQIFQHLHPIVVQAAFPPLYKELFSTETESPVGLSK

The test concerns the target human RAR-related Orphan Receptor gamma (RORg), RORC (gene 6097) (UniProt P51449). Nature of the test: ATG_RORg_TRANS: Attagene TRANS-FACTORIAL HepG2 Assay for human RAR-related Orphan Receptor gamma (RORg) (AID 2283011).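 On AC50: potency for induction of reporter transcripts above DMSO so activators.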 How it is done:
ATG_TRANS is a cell-based, multiplexed-readout assay that uses HepG2, a human liver cell line, with measurements taken at 24 hours after chemical dosing in a 24-well plate.ATG_RORg_TRANS is one of 30 assay component(s) measured or calculated from the ATG_TRANS assay. It is designed to make measurements of mRNA induction, a form of inducible reporter, as detected with fluorescence intensity signals by Reverse transcription polymerase chain reaction (RT-PCR) and Capillary electrophoresis technology.Data from the assay component ATG_RORg_TRANS was analyzed into 1 assay endpoint. This assay endpoint, ATG_RORg_TRANS, was analyzed in the positive analysis fitting direction relative to DMSO as the negative control and baseline of activity. Using a type of inducible reporter, measures of mRNA for gain-of-signal activity can be used to understand the reporter gene at the transcription factor-level as they relate to the gene RORC. Furthermore, this assay endpoint can be referred to as a primary readout, because this assay has produced multiple assay endpoints where this one serves a reporter gene function. To generalize the intended target to other relatable targets, this assay endpoint is annotated to the nuclear receptor intended target family, where the subfamily is orphan.
Human liver HepG2 cells are transiently transfected with multiple reporter transcription units (MRTUs) in 6-well plates using FuGene 6 reagent (Roche; 3 ml FuGene/1 mg DNA). The MRTU constructs are regulated by a cis-regulating element (promoter). […] A major difference between the CIS and TRANS system is that in CIS activities of endogenous TFs are measured, whereas the TRANS assay evaluates changes in activities of exogenous, chimeric NR-Gal4 proteins. […] At the end of 24 hour incubation, total RNA was isolated using TriZol reagent (Invitrogen). The isolated RNA is then reverse-transcribed using oligo(dT) primer and Mo-MLV reverse transcriptase (Invitrogen) with DNAse I (Ambion) treatment for 30 min. The one-tenth of the produced cDNA was amplified by PCR using Taq DNA polymerase (Invitrogen) and two reporter sequence-specific primers. The PCR products were fluorescently labeled by primer extension with 6-arboxyfluorescein (6-FAM) 5'-labeled reporter sequence-specific primer (2 min at 95 C, 20 s at 68 C and 10 min at 72 C) and these products were digested with 5U of HpaI (New England Biolabs) for 2h at 37 C. The fragments were purified using Qiaquick PCR columns (Qiagen), analyzed on an ABI 3130xL genetic analyzer (Applied Biosystems) with peak positions identified by using a set of X-rhodamine (ROX)-labeled MapMarker1000 molecular weight standards (BioVentures). The raw capillary electrophoresis data was processed using Attagraph software (Attagene).
Consider `Cc1ccc(N)c(S(=O)(=O)O)c1`, for which the compound was classed as inactive.
In the case of `O=C(O)c1cccnc1C(=O)O`, the call was inactive.
Regarding `CC(=O)OCCCc1ccccc1`, the result was inactive.
`CC(C)CC(C)CC(O)CC(C)C` (stereo not given): the compound was classed as inactive.
The same measure, in the same setting: as for `Nc1ccc(Cl)c([N+](=O)[O-])c1`, the entry is “inactive”.
On the same count and under the same terms, the entry for `Nc1ccc2c(O)cc(S(=O)(=O)O)cc2c1` is “inactive”; for `CC1CCC(C(C)C)C(O)C1` (stereo not given) it is “inactive”; for `CCCCCCC(O)CCCCCCCCCCC(=O)O` (stereo not given) it is “inactive”.
As for `COc1cc(C(C)C)ccc1C`, the call was inactive.
Consider `CCCCC(CC)COC(C)=O` (stereo not given), for which the result was inactive.
On to `O=C(c1ccccc1)C(O)c1ccccc1` (stereo not given), for which the outcome was inactive.
The same measure, in the same setting: the entry for `COCCOCCOCCO` is “inactive”; for `CN(c1nccc(=O)[nH]1)C1CCN(c2nc3ccccc3n2Cc2ccc(F)cc2)CC1` it is “inactive”.
Turning to `CCOc1ccc(NC(=O)CC(C)=O)cc1`, the call was inactive.
The same measure, in the same setting: as for `CCN(CCN)c1cccc(C)c1`, the entry is “inactive”.
Same read-out and setting: as for `CC(C)=CCCC(C)CC(=O)O` (stereo not given), the entry is “inactive”; as for `O=CN1CCOCC1`, “inactive”.
On to `CC1(C)O[C@@H]2C[C@H]3[C@@H]4CCC5=CC(=O)C=C[C@]5(C)[C@@]4(F)[C@@H](O)C[C@]3(C)[C@]2(C(=O)CO)O1`, for which the result was inactive.
For the compound `C=C(C)C(=O)OCCOCCOCCOCCOC(=O)C(=C)C`, the result was inactive.
On the same count and under the same terms, the entry for `CCCN(CCC)S(=O)(=O)c1ccc(C(=O)O)cc1` is “inactive”; for `CS(C)=O` it is “inactive”.
On to `CCN(CCC#N)c1ccc(N=Nc2ccc([N+](=O)[O-])cc2)cc1`, for which the call was inactive.
On the same count and under the same terms, the entry for `CC1C2CC(CC2C2CCCC(O)C2)C1(C)C` (stereo not given) is “inactive”.
For the compound `O=C(CS)OCCOC(=O)CS`, the concentration at half-maximal activity (AC50) is 67 µM (active).
Consider `CN(C)C(=S)SC(=S)N(C)C`, for which the compound was called inactive.
Same read-out and setting: the entry for `O=C(O)CCCCCCCCCCCC(=O)O` is “inactive”; for `CCCC(=O)OCCc1ccccc1` it is “inactive”.
Still for that read-out and setting: as for `O=[N+]([O-])c1ccc(O)cc1C(F)(F)F`, the entry is “inactive”; as for `O=C(O)c1cc(C(=O)O)cc([N+](=O)[O-])c1`, “inactive”.
On the same count and under the same terms, as for `Cc1c(Cl)cccc1[N+](=O)[O-]`, the entry is “inactive”; as for `CC(=O)C1(C)CC2=C(CCCC2(C)C)CC1C` (stereo not given), “inactive”; as for `C=Cc1ccc(C)cc1`, “inactive”.
Take `CC(C)(C)C1=CC(=O)C(C(C)(C)C)=CC1=O`: the AC50 is 72 µM (active).
Same read-out and setting: the figure for `C=Cc1ccncc1` is 60.2 µM (active).
Take `CCO/C=C1\N=C(c2ccccc2)OC1=O`: the result was inactive.
On the same count and under the same terms, as for `CCN(CC)C(=O)N(CC)CC`, the entry is “inactive”.
On the same count and under the same terms, as for `[O-]n1ccccc1=S.[O-]n1ccccc1=S.[Zn+2]`, the entry is “inactive”; as for `CCC(C)c1cc([N+](=O)[O-])cc([N+](=O)[O-])c1OC(=O)OC(C)C` (stereo not given), “inactive”; as for `O=C1OC2(c3ccccc31)c1ccc(O)c(Br)c1Oc1c2ccc(O)c1Br`, “inactive”.
On the same count and under the same terms, the entry for `Brc1ccc(Br)c(Br)c1` is “inactive”.
